Consider 92 molecules from PubChem BioAssay AID602449 (Sanford-Burnham Center for Chemical Genomics, 2012).

The whole screen tested about 360,000 compounds, of which about 5,000 (1.4%) were called active.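 How the source made its calls: active means inhibition of 50% or more, scaled per plate between neutral and stimulator controls; inactive means the rest.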 What follows is part of a selection rich in actives, with near analogues and random picks from the rest.

A short description of the assay: mitochondrial permeability transition pore inhibitors, primary screen, biochemical, isolated mouse mitochondria, absorbance (AID 602449).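 Further: 0% = DMSO wells given calcium and 100% = 1 mM EGTA wells.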 Particulars: Ca2+ swelling absorbance, 30 min, at 10 µM, active compounds read high.
Turning to `COc1ccc(Cl)cc1NC(=O)CN(C)Cc1ccc(OC)c(OC)c1`, the inhibition was 0.9% (inactive).
With `CC1CCC(N2CC(=O)N(Cc3ccc4c(c3)OCO4)C(c3ccc(F)cc3)C2=O)CC1` (configuration not stated) the figure was -0.9% (inactive); with `Cc1ccc(-c2nc(COC(=O)c3c(C)noc3C)cs2)cc1`, 88.5% (active).
To `COc1nc(NC2CCCCC2)nc(N2CCCCCC2)n1` belongs 20.8% (inactive); to `COC(=O)c1cccc(-n2[nH]nnc2=S)c1`, 0.4% (inactive).
With `Cc1ccc(C)c(NC(=S)NCC(c2cccnc2)N2CCOCC2)c1` (configuration not stated), the inhibition was -1.7% (inactive).
With `COc1ccc(NC(=S)Nc2ccc(S(N)(=O)=O)cc2)c(C)c1` the figure was -2.1% (inactive); with `COc1ccc(CC(=O)NC2CCSc3ccccc32)cc1OC` (configuration not stated), -1.7% (inactive); with `N/C(=N\OC(=O)Nc1ccc(Cl)c(Cl)c1)c1ncc(C(F)(F)F)cc1Cl`, 88.1% (active).
With `O=C1CCN(Cc2ccc([N+](=O)[O-])cc2)CCN1[C@H](CO)Cc1ccccc1` the figure was -0.2% (inactive); with `CC(NC(=O)COC(=O)c1ccc2ccccc2n1)c1ccccc1` (configuration not stated), -0.2% (inactive); with `COCCN1C(=O)C(=O)/C(=C(/O)c2ccc(S(=O)(=O)N3CCCCC3)cc2)C1c1ccc(OC)c(OC)c1` (configuration not stated), -0.3% (inactive).
For `CCCc1cc(=O)n2[nH]c(C)c(-c3ccc(Cl)cc3)c2n1`, the inhibition is 1.2% (inactive).
To `Nc1nnc(SCC(=O)NCC(=O)Nc2ccc(F)c(F)c2F)s1` belongs -2.5% (inactive); to `CC1(C)CC(=O)c2cc(OCC(=O)NCC3CCCO3)ccc2O1` (configuration not stated), -1.4% (inactive).
With `Cn1c(=O)c(=O)n(C)c2cc(S(=O)(=O)NCCN3CCN(c4ccccc4F)CC3)ccc21` the figure was 1.9% (inactive); with `O=C(Nc1ccc(N2C(=O)c3cccc4cccc(c34)C2=O)cc1)c1ccc(N2CCCCC2)c([N+](=O)[O-])c1`, 1.1% (inactive); with `CCCCOc1ccc(CSC(=N)N)cc1[N+](=O)[O-]`, 112% (active).
With `CC(=O)c1c(C)[nH]c(C(=O)Nc2cc(S(=O)(=O)N(C)C)ccc2C)c1C` the figure was -1.8% (inactive); with `CCOCCCNC(=O)C1(O)c2cc(Br)ccc2NC(=O)N1c1ccc(C)c(C)c1` (configuration not stated), 0.7% (inactive); with `N#C/C(=C(/O)Cc1cccc2ccccc12)c1nc2ccccc2s1`, 95.9% (active).
For `O=C1CCCc2nn(-c3ccccc3)nc21`, the inhibition was 0.8% (inactive).
To `COc1ccc(C(C)C)cc1S(=O)(=O)Nc1ncn[nH]1` belongs -0.4% (inactive).
To `O=C(C/C(=N\NC(=O)c1ccccc1Br)C(F)(F)F)c1cccs1` belongs 59.2% (active); to `Cc1ccc(C)c(OCCC(=O)OCC(=O)N2CCN(c3ccccc3)CC2)c1`, -0.6% (inactive).
To `CC(=O)N1CCC(N(C(=O)Nc2ccc(Cl)cc2)C(C)C)CC1` belongs 2.8% (inactive); to `c1ccc2c(CSCc3nc4ccccc4[nH]3)cccc2c1`, 74.4% (active); to `O=C(CCN1C(=O)C2CCCCC2C1=O)Nc1ccc(OC(F)F)cc1` (configuration not stated), -2% (inactive).
Regarding `COC(=O)/C(C#N)=C/c1occc1C`, the inhibition is 1.6% (inactive).
To `Cc1cccc(NS(=O)(=O)c2ccc(C(=O)NCC(C)(C)N3CCOCC3)cc2)c1C` belongs 1.5% (inactive); to `CCCCNC(=S)NNC(=O)c1cc(C)on1`, -1.2% (inactive); to `Cc1cc(C(=O)CSc2nc(N)cc(=O)[nH]2)c(C)n1-c1cccc(F)c1`, 63.2% (active).
As to `Cn1c(=O)c2c(nc(CN3CCOCC3)n2Cc2ccccc2)n(C)c1=O`, the inhibition was 0.1% (inactive).
To `COc1cc(OC)cc(C(=O)NCC(=O)OCc2csc(-c3ccccc3)n2)c1` belongs -4.3% (inactive).
To `c1ccc2c(c1)C(=NC1CCCCC1)NC2=NC1CCCCC1` belongs 67.5% (active); to `Cc1oc2c(F)c(F)c(F)c(F)c2c1S(=O)(=O)Nc1cccc(C(F)(F)F)c1`, 83.3% (active).
To `Cc1cc(C(=O)OCC(=O)Nc2nnc(C(C)C)s2)c2ccccc2n1` belongs 22.9% (inactive); to `O=C1N=C2SCCN2/C1=C\c1c(Cl)cccc1Cl`, -0.2% (inactive); to `O=C(C[C@H]1C[C@@H]2c3cc(NC(=O)C4CCC4)ccc3O[C@@H]2[C@H](CO)O1)NC1CCCCC1`, -0.5% (inactive).
Regarding `Cc1c(C(=O)OC(C)C)sc(NC(=O)c2cccnc2)c1C#N`, the inhibition was 67.6% (active).
For the molecule `COc1ccccc1CNc1nc(Nc2ccccc2Cl)c2sccc2n1`, the inhibition was 74.5% (active).
To `CCOC(=O)C1CCCN(C(=O)c2cccc3ccccc23)CC1` (configuration not stated) belongs 0% (inactive); to `CN(C)CCCN1C(=O)CSC1c1ccc([N+](=O)[O-])cc1` (configuration not stated), -0.2% (inactive).
With `O=C(CSc1nc(C2CC2)nc2ccccc12)Nc1cccc(O)c1` the figure was -0.4% (inactive).
To `Cc1cc(C)c(C#N)c(SCC(=O)N(CC(C)C)C2CCS(=O)(=O)C2)n1` (configuration not stated) belongs -1.7% (inactive); to `COCCNc1nc(NCc2ccc(NC(C)=O)cc2)c2sccc2n1`, -1.4% (inactive); to `Cc1csc(NC(=S)Nc2cccc(Cl)c2)n1`, 64.4% (active).
As for `Cc1cc([N+](=O)[O-])c(NC2CCCCC2)c([N+](=O)[O-])c1`, the inhibition was 0.6% (inactive).
With `O=C(Nc1ccc2ccccc2c1)Nc1ccc2snnc2c1` the figure was 99.8% (active).
Regarding `O=C(CSc1nc2ccc([N+](=O)[O-])cc2[nH]1)c1ccc(Cl)cc1`, the inhibition is 104% (active).
With `CCOC(=O)c1oc2c(CN3CCN(C)CC3)c(O)ccc2c(=O)c1-c1ccc(Br)cc1` the figure was 9.1% (inactive); with `CCCCCOC(=O)NCCOC(=O)Nc1ccc(C(=O)OCC)cc1`, 62.1% (active); with `Cc1nc(C)c2c(c1C(F)(F)F)-c1ccccc1C2(F)F`, -0.4% (inactive).
To `Cc1cc(OCCCC(=O)Nc2cc(S(=O)(=O)N3CCOCC3)ccc2N2CCOCC2)ccc1Cl` belongs 0.2% (inactive); to `CCc1nccn1S(=O)(=O)c1cccc([N+](=O)[O-])c1`, 0.1% (inactive).
With `COc1ccc(OC)c(C(O)c2ncc(-c3cccc(C(F)(F)F)c3)[nH]2)c1` (configuration not stated) the figure was 1% (inactive).
With `CCCc1ccc(OCCNC(=O)c2ccccc2Br)cc1`, the inhibition was 0.4% (inactive).
To `COc1ccccc1P(=O)(c1ccccc1)c1ccccc1NC(C)=O` (configuration not stated) belongs 0.1% (inactive); to `N#Cc1c(-c2cccs2)nc(SCC(=O)c2ccc(Br)cc2)[nH]c1=O`, 53.9% (active); to `Fc1ccc2nc(Nc3nc4c(s3)CCCC4)sc2c1`, 5.3% (inactive).
To `CCCOc1ccc(Cc2c(O)nc(SC)[nH]c2=O)cc1C` belongs 0.9% (inactive); to `CCOc1ccc(N2C(=O)/C(=C/c3ccc(C)o3)N(C)C2=S)cc1`, 4.3% (inactive).
With `O=C(CN1CCCCCC1)Nc1ccc(S(=O)(=O)N2CCCCC2)cc1` the figure was 0.7% (inactive); with `O=C(Nc1ccc2c(c1)OCCO2)c1ccc(Cl)c(S(=O)(=O)N2CCCCC2)c1`, 9% (inactive).
Regarding `CC1CCC(NC(=O)CN(C)S(=O)(=O)c2ccc3c(c2)c(=O)n(C)c(=O)n3C)CC1` (configuration not stated), the inhibition is -2.1% (inactive).
To `Cc1c(C(=O)N2CCN(c3ccc(F)cc3)CC2)oc2c1C(=O)CCC2` belongs -1% (inactive); to `O=C(c1ccc(Br)o1)N(c1ccccn1)C1CCCCC1`, 8.3% (inactive).
To `Fc1ccc(N2N=C(c3cccs3)CC2c2ccco2)c(F)c1` (configuration not stated) belongs 57.7% (active); to `COc1ccc(NC(=O)CN(C)C(=O)c2cc(C3CC3)nn2-c2ccccc2)cc1`, -0.5% (inactive); to `CCCC(=O)N1CCC1(C)C(=O)Nc1ccc(-n2cncn2)cc1` (configuration not stated), -1.3% (inactive).
To `COc1ccc(CCN=C2SCC(=O)N2C)cc1OC` belongs -1.1% (inactive); to `C=CC[n+]1c(-c2ccc(C)cc2)csc1NNC(=O)Nc1ccccc1`, 86.7% (active).
`CC(=O)Nc1ccc(NC(=O)COc2ccccc2C(=O)Nc2cccc(Cl)c2Cl)cc1`: the inhibition is 6.8% (inactive).
To `CN(c1cccc(NC(=O)Nc2ccc(Cl)cc2)c1)S(C)(=O)=O` belongs 92.2% (active).
As for `CCOc1ccc(S(=O)(=O)NCCCn2ccnc2)cc1NC(C)=O`, the inhibition is -0.5% (inactive).
For `CCN(c1ccccc1)S(=O)(=O)c1ccc(NC(=O)C(C)(C)C)cc1`, the inhibition is -1.2% (inactive).
To `CCC1CCCCN1C(=S)NC(=O)c1ccco1` (configuration not stated) belongs -3.3% (inactive); to `O=C(Nc1ccc(Cl)cc1)c1csc([C@@H]2O[C@H](CO)[C@H](O)[C@H](O)[C@H]2O)n1`, -4.4% (inactive); to `COc1cc(Cl)c(C)cc1NC(=O)CSc1nnc(CN2CCCC2)o1`, -2% (inactive).
With `Cn1nc(C(F)(F)F)c(C(=O)Nc2cccc(C(F)(F)F)c2)c1SCc1ccc(Cl)cc1` the figure was 71.2% (active).
To `CCc1noc(C)c1C(=O)Oc1ccc(N(C)S(=O)(=O)c2ccc(C)c(C)c2)cc1` belongs 0.2% (inactive).
With `COc1ccc(N(Cc2ccc(N(C)C)cc2)C(=O)c2ccc(S(C)(=O)=O)cc2)cc1`, the inhibition is 0.5% (inactive).
With `C=CCNC(=O)CCCOc1cccc(C)c1` the figure was 1.5% (inactive); with `CSCCC(NC(=O)COc1ccccc1)C(=O)OCC(=O)c1cc2ccccc2o1` (configuration not stated), 0% (inactive); with `O=C(Nc1ccc2cn[nH]c2c1)c1ccc(S(=O)(=O)N2CCOCC2)cc1`, -4.1% (inactive).
In the case of `CN(Cc1cnccn1)C(=O)c1cc(COc2cccc(C(F)(F)F)c2)on1`, the inhibition was 0% (inactive).
With `CCOC(=O)c1c(NC(=O)COC(=O)c2ccc(S(=O)(=O)C(F)F)cc2)sc(C(=O)N(C)C)c1C` the figure was -0.1% (inactive); with `COc1ccc(OCCCC(=O)OC(C)C(=O)Nc2ccccc2[N+](=O)[O-])cc1` (configuration not stated), 0.5% (inactive); with `CN(C)Cc1c(C#N)c2ccccc2n1C`, -1.4% (inactive).
To `Cc1ccc(NC(=O)c2sccc2C)cc1[N+](=O)[O-]` belongs -8.8% (inactive).
Turning to `CCN1C[C@@H]2[C@@H]3C(=O)N(C)C(=O)[C@@H]3[C@](C)(C1=O)N2C(=O)c1ccccc1`, the inhibition was -0.4% (inactive).
With `O=C(CSc1ccc(-c2ccco2)nn1)NCc1ccc2c(c1)OCO2` the figure was -0.3% (inactive).

Broadly, the inhibition is the drop in the measured response relative to a control, in per cent.
